Results published in the supplement of paper PMC11482750.
± gives the standard deviation of the averaged measurements.

What follows are targets tested with CCC1CCC(=O)O1 [γ-hexalactone] (assay: control-subtracted net OSN firing rate; higher = stronger neuronal activation). Conditions: odorant dilution (vol/vol): 1/100.
Experimental: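 Single sensillum recordings from olfactory sensory neurons. The neurons sit in the maxillary palp or antennal sensilla of D. melanogaster (wild type, mutants, or at1 empty-neuron lines expressing Or42a homologs or the A181D S307P mutant) and of four Scaptomyza species. Each odorant was given as a 1 s pulse from 20 µl loaded on filter paper at 1:100 vol/vol, diluted in mineral oil (γ-hexalactone in DMSO). Spikes were counted in a 0.5 s window starting 0.2 s after onset, background was subtracted, the count was doubled, and the mean solvent-control response was subtracted.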

Target	control-subtracted net OSN firing rate [spikes/s]
Or67dGal4; UAS-SflaOr42a3 at1	48.8 ± 19
Or67dGal4, UAS-Spal Or42a at1	95.8 ± 46
Canton-S ai2b	10 ± 6.9
Canton-S at4c	-6 ± 5.2
Or67dGal4, UAS-Dmel Or42a at1	79 ± 40
Canton-S ab7a	-7.5 ± 11
Canton-S ab4a	2 ± 2
Or67dGal4, UAS-Sfla A181D S307P/+ at1	16.8 ± 14
Canton-S ab1a	0.25 ± 12
Canton-S at1	-2 ± 5.5
Or67dGal4, UAS-Sfla Or42a2 at1	-3.14 ± 2.5
Canton-S ab3b	-0.909 ± 7.1
Canton-S ai3b	-2.5 ± 6.8
Canton-S ab8a	3.2 ± 11
Canton-S ab5b	1.6 ± 5.2
Canton-S ab2b	6.86 ± 9.2
Canton-S ai3a	-1.5 ± 3.4
Canton-S ai2a	-2 ± 5.3
Canton-S ai3c	0.5 ± 4.4
Canton-S ab4b	-4 ± 5.3

Target	control-subtracted net OSN firing rate [spikes/s]
Canton-S ab5a	6.2 ± 8.2
Or67dGal4, UAS-Sfla Or42a4 at1	6 ± 9.1
Canton-S at4b	-2 ± 13
Canton-S pb2a	-7.5 ± 12
Canton-S ab6b	4.22 ± 12
Canton-S ab9a	2.67 ± 7.6
Canton-S ab10b	-0.2 ± 5.2
Canton-S ab1d	1.5 ± 5.5
Canton-S pb2b	-2.5 ± 3.8
Or67dGal4, UAS-Sfla Or42a3/+ at1	34 ± 6.2
Canton-S pb3a	-1.14 ± 8.2
Or67dGal4; UAS-SflaOr42a4 at1	50.9 ± 14
Or67dGal4, UAS-Sfla Or42a4/+ at1	3.43 ± 6.4
Canton-S ab10a	-0.4 ± 7.9
Canton-S ab3a	1.82 ± 8.3
Canton-S ab6a	3.33 ± 7
Or67dGal4; UAS-A181D S301P at1	42.6 ± 20
Canton-S ab1c	1.5 ± 4.2
Canton-S pb3b	-2 ± 8.5
Canton-S ab2a	-6.29 ± 11
